Values joined by “and” are separate entries in the source; they are usually repeats but may differ in a detail not shown here. Equal values may be shown once. Compounds without any hit were thinned out: in the full panel of roughly 79,000, 15% have a hit. Rule as the data show it: active = growth inhibition above about 70%; inactive = the rest. Where a SMILES comes first, the peptide text is derived from it. Bridges are numbered along the chain shown (N, C = ends). [ ]: non-standard residue; d: D form. Aib = CC(C)(N)C(=O)O; βAla = NCCC(=O)O
Columns and labels:
[1] = NCI Yeast Anticancer Drug Screen. Data for the rad50 strain (AID 155);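 also: 0% = growth of vehicle-only cultures of the same strain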; settings: S. cerevisiae rad50 strain growth inhibition, hits give high values; at 50.0 µM unless noted
Outline: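 Relative growth inhibition (compound vs vehicle) was measured in yeast with a defined repair-gene alteration.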

[2] = NCI Yeast Anticancer Drug Screen. Data for the mec2-1 strain (AID 157); settings: S. cerevisiae mec2-1 strain, hits give high values; at 50.0 µM unless noted
Outline: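 mec2-1 yeast strain, carrying an alteration in DNA damage repair or cell cycle control, was exposed to compounds; growth inhibition was measured relative to vehicle-treated controls.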

[3] = NCI Yeast Anticancer Drug Screen. Data for the sgs1 mgt1 strain (AID 161);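 also: 0% = growth of cultures given vehicle only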; settings: S. cerevisiae sgs1 mgt1 strain, hits give high values; at 50.0 µM unless noted
Outline: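 This yeast growth screen uses a strain with defined DNA-repair lesions; compound-treated growth is compared with vehicle-treated growth.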

[4] = NCI Yeast Anticancer Drug Screen. Data for the cln2 rad14 strain (AID 165);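 also: 0% = growth equal to vehicle treated cultures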; settings: S. cerevisiae cln2 rad14 strain, hits give high values; at 50.0 µM unless noted
Outline: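 Yeast carrying cln2 and rad14 alterations (cell cycle control and DNA damage repair) were exposed to compounds. Growth inhibition was measured against vehicle-treated controls.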

[5] = NCI Yeast Anticancer Drug Screen. Data for the bub3 strain (AID 167); settings: S. cerevisiae bub3 mutant strain, hits give high values; at 50.0 µM unless noted
Outline: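 Screening used yeast with an engineered genetic alteration affecting cell cycle control. Compound-exposed cultures were compared with vehicle cultures, and reduced growth was taken as inhibition.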

[6] = NCI Yeast Anticancer Drug Screen. Data for the mlh1 rad18 strain (AID 175); settings: S. cerevisiae mlh1 rad18 strain growth inhibition, hits give high values; at 50.0 µM unless noted
Outline: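 Growth inhibition of the yeast strain was measured after compound exposure and expressed relative to vehicle-treated controls. The strain carries defined defects in DNA damage repair.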

Measured: growth inhibition

O=C1CN(c2cccc(Cl)c2)C(=O)CN1/N=C/c1ccco1
inactive: [1] 18.9% | [2] -14.5% | [3] 18% | [4] 12.7% | [5] 23.8% | [6] 22.1%

O=C(Cc1csc2ccccc12)NCC1CC1
inactive: [1] -17.4% | [2] -19.1% | [3] -0.45% | [4] 2.45% | [5] 11% | [6] -3.55%

O=c1/c(=C/c2ccccc2[N+](=O)[O-])sc2nc3ccccc3n12
inactive: [1] -16.6% | [2] -21.4% | [3] -25.9% | [4] -12.7% | [5] -21.9% | [6] -47.2%

CCN(CC)CCOC(=O)Cc1cccc2c(=O)cc(-c3ccccc3)oc12
inactive: [1] -1.65% | [2] -11.7% | [3] -3.65% | [4] -3.9% | [5] 14.8% | [6] -53%

O=Cc1cccc2ccc3cccc(C(=O)Cl)c3c12
inactive: [1] 20.4% | [2] 46.9% | [3] 37.8% | [4] 18% | [5] 62.5% | [6] 32.5%

CCCCN(CCCC)CCCC(O)c1c2ccccc2nc2ccccc12 (stereo not drawn)
inactive: [1] -3.55% | [2] -5.95% | [3] 7.6% | [4] -13.9% | [5] 1.4% | [6] 12.6%

CC1=C(N2CCOCC2)C(N2CCOCC2)C(C)C1=O (stereo not drawn)
inactive: [1] 16.8% | [2] -5.25% | [3] -4.8% | [4] 13.7% | [5] 9.1% | [6] 3%

Cc1cc(C2=NCC(C)(C)S2)ccc1O
inactive: [1] 15.2% | [2] 7.8% | [3] 8.9% | [4] 10.2% | [5] 25% | [6] 29.5%

Cc1cc(=O)[nH]c(NNC(C#N)c2ccc(O)cc2)n1 (stereo not drawn)
inactive: [1] -26% | [2] -51.3% | [3] -48.4% | [4] -7.6% | [5] -18.6% | [6] -41.8%

CCCCCCCCCCC1CC(=O)OC1=O (stereo not drawn)
inactive: [1] 17.2% | [2] 14.7% | [3] 29.6% | [4] 9.45% | [5] 9.25% | [6] 8.3%

c1ccc2c(c1)OC1OC2Oc2ccccc21
inactive: [1] -25.8% and -10.4% | [2] -39.1% and -3.85% | [3] -26.3% and 7.8% | [4] 1.6% and -6.05% | [5] -57.5% and 8.1% | [6] -28.9% and 11.8%

C/C(CC(C)C)=N/O
inactive: [1] 3.75% and -12.1% | [2] -3.25% and -4.35% | [3] -17.5% and -5.85% | [4] -23.2% and -20.5% | [5] -0.4% and 3% | [6] 11.8% and 9.05%

Cc1ccc([N+](=O)[O-])cc1N
inactive: [1] 31% | [2] 25.4% | [3] 4.15% | [4] 23.2% | [5] 17.1% | [6] 14.7%

CNc1ccccc1C(=O)NCCCN
inactive: [1] -10.3% | [2] -25.6% | [3] 5% | [4] 2.75% | [5] 18.8% | [6] 0.45%

N#CC(C#N)N=O (tested in a mixture with another compound)
inactive: [1] -4.1% | [2] -15.3% | [3] -15.2% | [4] -19.7% | [5] -6.9% | [6] -6.25%

Cc1cc(N(CCC#N)CCC#N)ccc1/C=C1/CN(N2C(=O)/C(=C/c3ccc(N(CCC#N)CCC#N)cc3C)N=C2c2ccccc2)C(c2ccccc2)=N1
inactive: [1] -2.7% | [2] -25.4% | [3] -22.6% | [4] 5.6% | [5] -28.8% | [6] -11.1%

C1C2OC2CC2OC12 (stereo not drawn)
inactive: [1] -13.4% | [2] -9.35% | [3] -1.2% | [4] 55.8% | [5] -1.05% | [6] -4.25%

COC(=O)C1(C(C)C(=O)c2ccccc2)NC(=S)NC(=O)C1C#N (stereo not drawn)
inactive: [1] -6.1% | [2] -16.7% | [3] -35.2% | [4] -11.8% | [5] -14.4% | [6] -25.8%

COC(=O)CCC(NC(=S)N/N=C(\C)c1ccco1)C(=O)OC (stereo not drawn)
inactive: [1] -18.1% | [2] -20.8% | [3] 0.25% | [4] 26.6% | [5] -5.2% | [6] -16.3%

CN(C)C(=S)Oc1ccc(-c2c(-c3ccccc3)oc3ccc4ccccc4c23)cc1
inactive: [1] 28.2% | [2] -4.05% | [3] 7.95% | [4] 10.8% | [5] -0.1% | [6] 9.4%

CCOc1ccccc1N1CCN(CC(O)CSc2ccccc2)CC1 (stereo not drawn)
inactive: [1] 1.3% | [2] -9.25% | [3] -6.2% | [4] -33.6% | [5] 4.95% | [6] -2.65%

CC1(C)NC(=O)C(NC(=O)C(N)CC(=O)O)CCCCNC(=O)CCNC1=O (stereo not drawn) (H-DK[Aib][βAla]; lactam 2-C; configuration not given here)
inactive: [1] -4.35% | [2] -67.5% | [3] -32.3% | [4] -10.6% | [5] 6.35% | [6] -17.9%

O=C(c1ccccc1)N1c2ccc([N+](=O)[O-])cc2Sc2cc([N+](=O)[O-])ccc21
inactive: [1] 16.7% | [2] -3.45% | [3] 33.6% | [4] 8.35% | [5] -10.7% | [6] 13.1%

O=c1cc(-c2ccccc2)[nH]c2c(F)ccc(F)c12
inactive: [1] -27.4% | [2] -46.5% | [3] -34.5% | [4] 11.3% | [5] -34.9% | [6] -18.9%

COc1ccc(/C(=C(/c2ccc(OC)cc2)C2CC2)C2CC2)cc1
inactive: [1] -5.3% | [2] 7.25% | [3] 11% | [4] -14.8% | [5] 5.45% | [6] 10.6%

O=C(O)C1=CCCc2ccc3ccccc3c21
inactive: [1] 10.2% | [2] 6% | [3] 0.2% | [4] -20.4% | [5] -27.9% | [6] 6.25%

CC(=O)NCC(C)NC(C)=O (stereo not drawn)
inactive: [1] -16.6% and -6.55% | [2] -37.4% and -15.4% | [3] -34.2% and -27.1% | [4] -6.75% and 7.7% | [5] -14.8% and -2.45% | [6] -15.2% and 8.1%

CC1=C(C(=O)Nc2ccccc2)C(c2ccc(N(C)C)cc2)C(C(=O)Nc2ccccc2)=C(C)N1
inactive: [1] -13.7% | [2] 7.4% | [3] -6.3% | [4] 24.4% | [5] -6.8% | [6] 15.8%

COc1cc2c(cc1OC)C(=O)c1nccc3ccc(OC)c(c13)O2
inactive: [1] -0.35% | [2] 17.1% | [3] 23.3% | [4] 4.75% | [5] 16.6% | [6] 16.6%

O=C(O)c1ccc(NCC(O)COc2ccc([N+](=O)[O-])cc2)cc1 (stereo not drawn)
inactive: [1] -6.7% | [2] 4.85% | [3] -2.8% | [4] 5.4% | [5] -3.55% | [6] 0.25%

O=C1c2ccc3c4ccccc4n(-c4ccccc4)c3c2C(=O)N1c1ccc(Cl)cc1
inactive: [1] -11.8% | [2] -2.95% | [3] -26.2% | [4] 24.9% | [5] -18.4% | [6] -7.05%

O=C(O)c1c(O)cc(=O)oc1-c1ccc(Cl)cc1
inactive: [1] 10.8% | [2] 0.9% | [3] 3.75% | [4] 4% | [5] 10.4% | [6] 4.75%

CNC(=O)N(C)Cc1ccccc1
inactive: [1] 12.7% | [2] -12.8% | [3] 2.75% | [4] -98.7% | [5] -13.6% | [6] -11.2%

CCOC(=O)N1C(=O)C2C3C=CC(C2C1=O)C1C2C(=O)N(C(=O)OCC)C(=O)C2C31 (stereo not drawn)
inactive: [1] 1.4% | [2] -3.15% | [3] -37.4% | [4] -0.55% | [5] -19.9% | [6] -37.6%

Nc1ccc(C(=O)N/N=C/c2ccccc2O)cc1
inactive: [1] 16.9% | [2] 12.7% | [3] 4.15% | [4] 7.55% | [5] 0% | [6] 19.2%

O=C1/C(=C/c2cccc(Br)c2)Cc2ccccc21
inactive: [1] 20.9% | [2] -7.9% | [3] 12.3% | [4] 18.1% | [5] -1.35% | [6] 15.8%

Nc1c(Cl)ccc2c(Cl)ccnc12
inactive: [1] -1.15% | [2] -9.55% | [3] -7.2% | [4] -21.1% | [5] -9.55% | [6] 7.55%

Cc1cnc2ccccc2c1/C=C/c1ccc(N(C)C)cc1
inactive: [1] -6.15% | [2] -0.1% | [3] 1.55% | [4] -121% | [5] 14.1% | [6] 14.1%

COc1ccc(N=C2C(=Nc3ccc(OC)cc3)N(c3ccccc3)C(=S)N2N=C=C2Sc3ccccc3N2C)cc1
inactive: [1] -13.2% | [2] -24% | [3] -18.4% | [4] -8.3% | [5] -4.05% | [6] -32%

O=S1(=O)C(=C(c2ccccc2)c2ccccc2)S(=O)(=O)c2ccccc21
inactive: [1] 39.7% | [2] 13.3% | [3] 13.9% | [4] 23.9% | [5] -6.55% | [6] 29.1%

C[N+](C)=c1nc(N2CCOCC2)ss1
inactive: [1] 1.95% | [2] 0.65% | [3] 6.8% | [4] 8.95% | [5] -63.4% | [6] -16.9%

C1CCC2=NCCCN2CC1
inactive: [1] -13.8% | [2] -23% | [3] 10.6% | [4] -4.8% | [5] 11.8% | [6] -1%

COc1cc(OC)c(OC)cc1/C=C/c1nc2ccccc2s1
inactive: [1] 25.1% | [2] 20.1% | [3] 41% | [4] 18.8% | [5] 46.9% | [6] 3%

Source: PubChem BioAssay (NCI)
